Records with an inconclusive call do not appear. Calls come from the whole dose curve; as a rule, active = well fitted activation curve with a large enough effect in the main read-out, with a control signal flat (not every such curve was filed as active); inconclusive = small, poorly fitted or top-dose-only effect, or effect the other way, or a change in a side signal; inactive = flat fitted curve, though single readings scatter.
molecular target: 3',5'-cyclic-AMP phosphodiesterase 4B (Homo sapiens) (UniProt Q07343); test: qHTS Assay for Inhibitors of PDE-IV (AID 607); details: HEK293 ACTOne CNG channel cells, membrane potential fluorescence; series mostly up to 22.9 µM; activation (PDE inhibition): at the top concentration; note: % of control where 0% means no effect
Sequence (Q07343 whole entry, looked up): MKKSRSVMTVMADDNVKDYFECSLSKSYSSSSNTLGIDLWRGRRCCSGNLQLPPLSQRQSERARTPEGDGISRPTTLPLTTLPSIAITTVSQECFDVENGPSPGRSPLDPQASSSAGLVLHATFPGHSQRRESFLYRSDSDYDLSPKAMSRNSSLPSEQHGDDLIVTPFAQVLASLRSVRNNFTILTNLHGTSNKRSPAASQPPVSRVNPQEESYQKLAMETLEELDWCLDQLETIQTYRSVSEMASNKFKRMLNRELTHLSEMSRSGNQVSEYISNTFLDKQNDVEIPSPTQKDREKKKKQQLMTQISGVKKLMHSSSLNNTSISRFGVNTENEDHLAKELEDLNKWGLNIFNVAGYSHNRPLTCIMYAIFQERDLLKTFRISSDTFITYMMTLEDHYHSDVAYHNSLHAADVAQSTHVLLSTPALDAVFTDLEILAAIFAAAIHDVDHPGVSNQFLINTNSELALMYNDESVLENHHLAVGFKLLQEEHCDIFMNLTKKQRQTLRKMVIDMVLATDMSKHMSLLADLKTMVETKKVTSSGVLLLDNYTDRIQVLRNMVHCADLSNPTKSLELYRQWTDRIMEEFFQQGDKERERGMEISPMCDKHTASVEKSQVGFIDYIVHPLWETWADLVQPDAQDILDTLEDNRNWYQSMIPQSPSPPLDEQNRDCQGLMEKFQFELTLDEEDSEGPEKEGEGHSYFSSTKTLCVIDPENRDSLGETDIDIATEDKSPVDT
Outline: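 HEK293 ACTOne cells with CNG channel (1000/well), endogenous PDE4; membrane potential dye, compounds up to 22.9 uM final. Fluorescence Ex 535/Em 590; RO 20-1724 (100 uM final) as reference.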

Activation (PDE inhibition), inactive:
CC(C)=C1C(=O)C(c2ccccc2)=C2CN3C(=O)N(CCc4ccccc4)C(=O)[C@]3(Cc3ccc(C(F)(F)F)cc3)[C@H]21 0.276%
COC(=O)[C@@]1(Cc2ccc(OC)cc2)[C@H]2c3cc(C(=O)N(C)C)n(Cc4ccccc4)c3C[C@H]2CN1C(=O)c1ccccc1 -3.04%
COC(=O)[C@@]1(Cc2ccccc2)[C@@H]2[C@@H](CC(=O)[C@H]2CC(=O)C(=O)N(C)C)CN1C(=O)c1ccccc1 22.9%
COC(=O)[C@@]1(Cc2ccccc2)[C@H]2c3cc(C(=O)N(C)C)n(Cc4ccc(OC)c(OC)c4)c3C[C@H]2CN1C(=O)c1ccccc1 16.9%
COC(=O)[C@@]1(Cc2ccc(OC)cc2)[C@H]2c3cc(C(=O)N4CCCC4)n(Cc4ccc(S(C)(=O)=O)cc4)c3C[C@H]2CN1C(=O)c1ccccc1 20%
COC(=O)[C@@]1(Cc2ccc(OC)cc2)[C@H]2c3cc(C(=O)N(C)C)n(Cc4cccc5ccccc45)c3C[C@H]2CN1C(=O)c1ccccc1 5.5%
CCC/C=C(\CCC)C(NC(=O)CCc1ccccc1)c1ccc(C(F)(F)F)cc1 (stereo not given) -2.42%
COC(=O)[C@@]1(Cc2ccc(OC)cc2)[C@H]2c3cc(C(=O)N(C)C)n(Cc4ccc(C)c(F)c4F)c3C[C@H]2CN1C(=O)c1ccccc1 -33.3%
Cc1ccc(CNC(=O)[C@H](C)[C@H]2C[C@]2(C)[C@H](NC(=O)OCc2ccccc2)c2ccccc2)c(F)c1F 15.1%
COC(=O)[C@@]1(Cc2ccc(F)cc2)[C@H]2c3cc(C(=O)N(C)C)n(Cc4ccccc4)c3C[C@H]2CN1C(=O)c1ccccc1 -2.62%
COC(=O)[C@@]1(Cc2ccc(F)cc2)[C@H]2c3cc(C(=O)N(C)C)n(CC4CC4)c3C[C@H]2CN1C(=O)c1ccccc1 13.2%
COC(=O)[C@@]1(Cc2ccc(OC)cc2)[C@H]2c3cc(C(=O)N4CCCC4)n(CCCNc4ncc(C(F)(F)F)cc4Cl)c3C[C@H]2CN1C(=O)c1ccccc1 1.75%
COC(=O)[C@@]1(Cc2ccc(OC)cc2)[C@H]2c3cc(C(=O)N(C)C)n(CCSCCO)c3C[C@H]2CN1C(=O)c1ccccc1 16.2%
O=C(N[C@@H](c1ccccc1)[C@@H]1C[C@H]1C(=O)NCc1ccccc1)OCc1ccccc1 26.5%
CCCC/C=C/C(NC(=O)CCc1ccccc1)c1ccccc1 (stereo not given) -4.82%
COC(=O)[C@H]1[C@@H]2C[C@H]3c4[nH]c5ccccc5c4CCN3C[C@@H]2CC[C@@H]1O -2.06%
COC(=O)[C@@]1(Cc2ccc(OC)cc2)[C@H]2c3cc(C(=O)N4CCCC4)n(Cc4ccsc4Br)c3C[C@H]2CN1C(=O)c1ccccc1 13.4%
COC(=O)[C@@]1(Cc2ccc(OC)cc2)[C@H]2c3cc(C(=O)N4CCCC4)n(Cc4ccc(C)o4)c3C[C@H]2CN1C(=O)c1ccccc1 22.3%
COC(=O)[C@@]1(Cc2ccc(OC)cc2)[C@H]2c3cc(C(=O)N4CCCC4)n(CCc4ccccn4)c3C[C@H]2CN1C(=O)c1ccccc1 2.54%
CCCC/C=C/C(NC(=O)OCc1ccccc1Cl)c1ccccc1 (stereo not given) 17.9%

— PubChem BioAssay (NCATS)
